Compounds with a hit are over-represented: about 10% of the library has one in this group of screens.
GPT2 inh = inhibitors of human GPT2 alanine aminotransferase; Q8TD30; Recombinant GPT2, coupled pyruvate oxidase/HRP Amplex Red fluorescence; Potency, µM (titrated, usually from 57.7 µM), most hits filed as inhibitors; hit rate 0.25% among 100,000; further: nearly all actives have a fitted effect of over 60% in size
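Fluorescence of coupled pyruvate oxidase/HRP/Amplex Red system (50uM Amplex, 30 min, dark) reports pyruvate formed by GPT2. Enzyme reaction: 10ng/uL GPT2, 2mM L-alanine, 250uM a-KG, 30 min room temperature, pH 7.5; 50uM AOA control.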
HEK293 tox = kills HEK 293 cells; HEK 293 viability, ATP luminescence (CellTiter-Glo), 48-72 h; Potency, µM (doses to about 115 µM), actives largely listed as inhibitors; hit rate 6.6% among 94,000; further: nearly all actives have a fitted effect of over 60% in size
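Read-out: CellTiter-Glo ATP luminescence. Cells: HEK 293, 250 cells/well. Exposure: 48 or 72 hr, 37 degree Celsius.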
NPR1 antag = human Npr1 receptor antagonism | P16066 | hit rate 1.6% among 76,000 | AID 1347048 | HEK293 hNpr1 GloSensor cGMP, ANP-stimulated luminescence | Potency, µM (titrated, usually from 46.3 µM), most hits filed as inhibitors; calls by dose curve; further: nearly all actives have a fitted effect of over 60% in size
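Compound pre-incubated 30 min at room temperature on GloSensor-loaded HEK293 cells stably carrying hNpr1 and the pGS-40F cGMP biosensor. Stimulation uses hNppA at 0.1 nM final; luminescence is taken at baseline and 20 min post-agonist.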
NIH3T3 tox = cytotoxic compounds in NIH 3T3 cells. NIH 3T3 viability, CellTiter-Glo ATP luminescence, 48-72 h. Potency, µM (highest dose often 96.7 µM), hits mostly inhibitors. hit rate 4.3% among 94,000. AID 1345082; further: nearly all actives have a fitted effect of over 55% in size
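Viability of NIH 3T3 cells after 48 or 72 hr compound treatment at 37 °C was assessed by CellTiter-Glo, with luminescence imaged following a 10 min room-temperature step.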
Luciferase inh = inhibitors of firefly (Photinus pyralis) luciferase. P08659. purified P. pyralis luciferase, luminescence, biochemical. Potency, µM (series often up to 115 µM), usual class: inhibitors. hit rate 2.5% among 76,000; further: nearly all actives have a fitted effect of over 65% in size
Target sequence (P08659 whole entry, looked up): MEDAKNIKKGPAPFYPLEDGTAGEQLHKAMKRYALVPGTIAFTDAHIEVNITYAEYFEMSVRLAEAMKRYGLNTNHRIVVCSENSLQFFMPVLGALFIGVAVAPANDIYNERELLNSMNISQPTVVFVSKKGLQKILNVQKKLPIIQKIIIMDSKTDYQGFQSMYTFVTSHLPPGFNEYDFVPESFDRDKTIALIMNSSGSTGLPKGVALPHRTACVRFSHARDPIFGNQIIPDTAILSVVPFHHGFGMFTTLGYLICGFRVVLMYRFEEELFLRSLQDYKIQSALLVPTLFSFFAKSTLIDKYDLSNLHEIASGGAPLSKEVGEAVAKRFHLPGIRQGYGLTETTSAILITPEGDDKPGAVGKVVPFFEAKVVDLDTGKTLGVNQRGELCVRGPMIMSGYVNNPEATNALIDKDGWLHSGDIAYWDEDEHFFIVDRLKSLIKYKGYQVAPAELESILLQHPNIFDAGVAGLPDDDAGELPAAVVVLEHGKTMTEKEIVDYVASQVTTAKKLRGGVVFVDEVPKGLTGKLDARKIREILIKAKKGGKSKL
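Cell-free enzyme assay, 10nM P. pyralis luciferase, luciferin and ATP each at 10uM. Inhibition profiled over a 6-point titration, read as luminescence.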
Hits are given with their value; . = inactive; ? = inconclusive; / = no result given; ! = not active in a repeat. Unless noted, the call rests on the fitted dose curve; in most records, active means well fitted curve in the direction sought with a large enough effect; inconclusive means small, poorly fitted or top-dose-only effect, or another doubt; inactive means no such curve, though single readings can be large; an effect the other way counts as inactive or inconclusive.

SMILES | GPT2 inh | HEK293 tox | NPR1 antag | NIH3T3 tox | Luciferase inh
CC(C)COc1cc(=O)n2c(c1C(=O)NCCCn1cccn1)CCCCC2 | . | . | . | . | .
CCCn1cc(-c2ccnc(NCc3c(F)ccc(C)c3F)n2)c(C)n1 | . | 50µM | . | ? | .
Cc1nn(-c2ccccc2)c2c1C(C1CC1)N(C1CCCN(C(=O)c3ccc(F)cc3)C1)C2=O (centres undefined) | / | 32µM | / | ? | /
COc1ccc(NC(=O)c2cccc3c2CCN3C(=O)c2ccc(F)cc2)cc1 | . | . | . | . | .
COc1cc(F)ccc1-c1cc(-c2c(C)noc2C)c2cncn2c1 | . | 63.1µM | . | ? | .
COc1cccc(C2CCN(Cc3cn(-c4ccccc4)nn3)C2)c1OC (centres undefined) | . | 79.4µM | . | ? | .
O=C(Nc1cccc(-c2nnc3n2CCCC3)c1)c1cc(F)cc(F)c1 | . | . | . | ? | .
CCN1c2cc(C(=O)Nc3ccccc3)ccc2C(=O)N2CCCCC21 (centres undefined) | . | ? | . | ? | ?
O=C(NC1C[C@H]2CC[C@@H](C1)N2C(=O)Cc1ccccc1)c1ccncc1 (some centres undefined) | . | . | . | . | .
O=C1NCCCCCCN(C(=O)c2cccs2)[C@H]2C[C@H](c3nc(-c4cccnc4)no3)C[C@@H]12 | . | . | . | ? | .
COc1ccccc1NC(=O)N1C[C@@H]2C[C@H](C1)c1c(-c3ccc(NC(C)=O)cc3)ccc(=O)n1C2 | . | . | . | . | .
O=C(CCc1ccccc1)N1CCC2(CC1)CC(N(Cc1ccccc1)C1CC1)CCO2 (centres undefined) | . | ? | . | ? | .
COc1cccc(N2C(=O)NC(=NC3CCCCC3)C23CCCN(Cc2ccc(F)cc2)C3)c1 (centres undefined) | . | ? | / | 40µM | /
O=C(Nc1cccnc1)c1nnn2c1CN(Cc1ccccc1F)C(=O)CC2 | . | . | . | 100µM | .
CN(C)c1ccc(NC(=S)N[C@H]2CO[C@H]3[C@@H]2OC[C@H]3OC(=O)Nc2cccc3ccccc23)cc1 | 8.9µM | . | . | ? | 32µM
COc1ccccc1CCC(=O)N1CCC(c2n[nH]c(=O)n2Cc2ccc(F)cc2)CC1 | . | . | . | . | .
O=C(NCc1ccccc1Cl)c1ccc2nnc(C3CCCC3)n2c1 | . | ? | / | 35.5µM | /
CN(C(=O)c1ccc(F)cc1)C1CCCc2ccccc21 (centres undefined) | . | 100µM | . | ? | ?
COc1ccc(-c2noc([C@@H]3CCCN3C(=O)c3ccc(F)c(Cl)c3)n2)cc1OC | . | 40µM | . | ? | .
CCc1nc2c(c(-c3ccc(OC)cc3)n1)CN(C(=O)c1ccccc1)CC2 | . | . | / | 14µM | /
COc1cccc(-c2cn3c(n2)N(C(=O)c2cccs2)CCC3)c1 | . | ? | . | . | 35µM
Cc1ccc(-c2ncc(C(=O)Nc3ccccc3Cl)c(-c3ccncc3)n2)cc1 | . | . | . | . | .
COc1ccccc1-c1ccc(CN2CCC(N[S+](=O)([O-])c3c(C)noc3C)C2)cc1 (centres undefined) | / | 45µM | / | ? | /
CS(=O)(=O)N1CCc2ccc(C(=O)Nc3ccc(Cl)c(C(F)(F)F)c3)cc21 | . | 20µM | ? | . | 18µM
Cc1ccc(C(=O)N2CCC(N3C[C@H](O)C[C@H]3C(=O)NC3CCCCC3)CC2)cn1 | . | . | . | . | .
SMILES | GPT2 inh | HEK293 tox | NPR1 antag | NIH3T3 tox | Luciferase inh
O=C(Nc1ccc(C(F)(F)F)cc1)N1CCCC(Cn2c(C3CC3)nc3cccnc32)C1 (centres undefined) | . | 40µM | . | 32µM | .
O=C(NCC1CCCCCC1)C1CCCN(c2nccc(Nc3ccccc3F)n2)C1 (centres undefined) | . | 28.2µM | / | ? | /
c1ccc2c(c1)COC1(CCN(CC3CC3)C1)CN2CC1CC1 (centres undefined) | . | . | / | ? | /
O=C(N1CCC(N[S+](=O)([O-])Cc2ccccc2F)CC1)N1CC2CC(C1)[C@H]1CCCC(=O)N1C2 (some centres undefined) | . | . | . | . | .
CCNC(=O)N1CCC(c2noc(-c3ccccc3)n2)C1 (centres undefined) | . | . | . | . | .
COc1cccc(-c2n[nH]c3c2CC(=O)N(Cc2ccccc2)C3)c1OC | . | ? | . | . | .
Cn1ncc2c(C(=O)NCc3cccs3)cc(-c3ccc(C(F)(F)F)cc3)nc21 | / | 35.5µM | / | ? | /
